Tests used:
Test in all cases: PBM binding z-score (relative to random genomic background probes); higher = stronger binding; sequences stand for … in GC…GCGATTGACAGCGTAGAATGAAGG
[1] = test system: RARb homodimer (NR concentration 270 nM)
Summary of the method: (§1)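 Antibodies against each partner of ligand-free nuclear receptor dimers (one per run) detected binding on custom Agilent 4×180K protein-binding microarrays after 1 h incubation. The double-stranded probes had 34-nt variable regions carrying direct-repeat seeds, single-nucleotide variants, half-site ablations and random human genomic background sequences. Binding z-scores, from regression-normalized fluorescence, use the random background probes as reference.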

[2] = test system: RARg:RXRa (NR concentration 270 nM, RXRa partner concentration 90 nM)
Summary of the method: as §1

[3] = test system: RARg homodimer (NR concentration 270 nM)
Summary of the method: as §1

[4] = test system: RXRa DBDmut IVT, anti-RXR (DBD mutation: RXRa K156A/R161A, NR concentration 90 nM)
Summary of the method: as §1

[5] = test system: RXRa homodimer (NR concentration 180 nM)
Summary of the method: as §1

[6] = test system: THRa:RXRa (NR concentration 90 nM, RXRa partner concentration 90 nM)
Summary of the method: as §1

[7] = test system: THRa homodimer (NR concentration 90 nM)
Summary of the method: as §1

[8] = test system: VDR homodimer (NR concentration 270 nM)
Summary of the method: as §1

| Sequence | PBM binding z-score [1] | PBM binding z-score [2] | PBM binding z-score [3] | PBM binding z-score [4] | PBM binding z-score [5] | PBM binding z-score [6] | PBM binding z-score [7] | PBM binding z-score [8] |
| --- | --- | --- | --- | --- | --- | --- | --- | --- |
| CTCGAAGGGTCGGTTGAGGTGAGTATACGGATAA | 1.41 | 1.55 | 1.56 | 0.489 | 1.17 | 4.74 | 1.49 | 0.596 |
| ATATGTAAGTTAAGGGTCATTCAGGTTGGTTCGC | 3.8 | 3.97 | 3.2 | 2.13 | 4.89 | 3.5 | 1.55 | 4.67 |
| ATATGTAGGTTACATCCGGGTTATTCAGGCTATG | 1.32 | 1.65 | 1.4 | 1.14 | 1.84 | 2.18 | 1.08 | 0.79 |
| ATATGTAGGTTATCGGGTGATTCAGTTTGCGCAT | 1.27 | 0.897 | 0.751 | 0.935 | 1.26 | 1.27 | 1.49 | 0.83 |
| TCTAGTTGGTCAAAGGTCACACTCTCGAAATGCG | 5.1 | 6.72 | 5.71 | 1.96 | 7.91 | 4.01 | 2.1 | 2.53 |
| ATATGTAGGTTAGCTGGGGCCATTCAGACTAGGC | 1.17 | 0.84 | 0.74 | 0.565 | 0.845 | 4.13 | 0.768 | 0.832 |
| ATCTCTAGGTAAGACTCAGTTCAGTGATGAACGC | 0.637 | 0.588 | 0.547 | 0.656 | 0.315 | 0.739 | 0.755 | 1.4 |

From the supplement of paper PMC6555819
